Screens (PubChem BioAssay)
Only some compounds are listed: those with a hit (about 12% of all), similar ones and a draw of the others.
ALDH1A1 block: qHTS Assay for Inhibitors of Aldehyde Dehydrogenase 1 (ALDH1A1); Aldehyde dehydrogenase 1A1 (Homo sapiens), P00352; 220,000 tested, 7.3% active; AID 1030, 2008; Potency, µM (highest dose often 75.3 µM), inactives show at the highest dose activity, negative = inhibition, most hits filed as inhibitors; Purified ALDH1A1, NADH fluorescence, propionaldehyde substrate; active means well fitted inhibition curve with a large enough effect, not every such curve was filed as active; inconclusive means small, poorly fitted or top-dose-only effect, or another doubt; inactive means no such curve, though single readings can be large or run the other way;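 further: plate controls were no enzyme wells and a reference inhibitor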
PLK1 PBD inh: qHTS for Inhibitors of PLK1-PDB (polo-like kinase 1 - polo-box domain): Primary Screen | Serine/threonine-protein kinase PLK1 (Homo sapiens), P53350 | Plk1 PBD binding of FITC phosphopeptide, fluorescence polarization | Potency, µM, for inactives: max response, negative = inhibition, most hits filed as inhibitors | 360,000 tested, 2.8% active | AID 720504, 2013; further: series mostly up to about 57 µM; nearly all actives have a fitted effect of over 65% in size
Gal4-VP16 FLuc: VP16 counterscreen qHTS for inhibitors of ROR gamma transcriptional activity | Drosophila S2 Gal4-VP16 UAS-luciferase, luminescence, 20 h | Potency, µM (titrated, usually from 53.6 µM), inactives show at the top dose activity, negative = inhibition, hits mostly inhibitors | 310,000 tested, 3.5% active | AID 2546, 2010;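 further: Gal4-VP16 expression switched on by copper sulfate through the metallothionein promoter; nearly all actives have a fitted effect of over 50% in size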
Sfp inh: qHTS Assay for Inhibitors of Bacillus subtilis Sfp phosphopantetheinyl transferase (PPTase) | 4'-phosphopantetheinyl transferase ffp (Bacillus subtilis), Q9F4F7 | Biochemical Sfp PPTase activity, qHTS | Potency, µM, for the others: largest response in the series, negative = inhibition, actives largely listed as inhibitors | 310,000 tested, 3.5% active;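 further: the enzyme is Sfp with the accession as filed and its product quenches rhodamine fluorescence; 0% = enzyme reaction without inhibitor and -100% = no enzyme wells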
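After 15 min at room temperature with compound, 15 nM Sfp received 5 uM rhodamine-CoA plus 12.5 uM BHQ-2-ybbR (50 mM Hepes pH 7.6, 10 mM MgCl2). Rate came from the fluorescence difference over 30 min, ex 525/em 598 nm.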
RORgamma inh: qHTS for inhibitors of ROR gamma transcriptional activity; 310,000 tested, 5.4% active; Drosophila S2 Gal4-RORgamma UAS-luciferase reporter, 20 h; Nuclear receptor ROR-gamma (Mus musculus), P51450; Potency, µM (highest dose often 53.6 µM), without a hit: at the highest dose activity change, negative = inhibition, usual class: inhibitors; AID 2551, 2010; further: nearly all actives have a fitted effect of over 60% in size
Target sequence (P51450 whole entry, looked up, the tested form may be a part): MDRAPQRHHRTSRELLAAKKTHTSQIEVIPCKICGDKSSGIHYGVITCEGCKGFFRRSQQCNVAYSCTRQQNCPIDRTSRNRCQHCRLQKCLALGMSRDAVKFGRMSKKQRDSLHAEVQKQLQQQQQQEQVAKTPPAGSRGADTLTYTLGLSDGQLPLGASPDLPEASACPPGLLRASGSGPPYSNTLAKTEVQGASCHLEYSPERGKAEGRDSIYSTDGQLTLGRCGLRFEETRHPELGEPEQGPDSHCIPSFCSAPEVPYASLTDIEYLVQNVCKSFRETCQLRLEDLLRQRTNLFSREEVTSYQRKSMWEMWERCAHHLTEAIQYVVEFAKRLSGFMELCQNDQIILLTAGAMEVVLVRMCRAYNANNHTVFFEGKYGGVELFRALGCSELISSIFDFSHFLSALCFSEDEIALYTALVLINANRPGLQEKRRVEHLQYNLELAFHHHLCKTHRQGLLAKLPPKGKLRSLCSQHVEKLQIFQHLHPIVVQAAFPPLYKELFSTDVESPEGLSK
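Stably transfected Drosophila Schneider cells are the test system, with ROR gamma fused to Gal4 and luciferase under UAS control; luminescence is read after 20 hr of 700 uM copper sulfate induction at ambient temperature.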
* = called active by the depositor; ? = inconclusive; nt = no result shown; [ ] = another dose, or the depositor's remark. Unless noted, the call rests on the fitted dose curve; in most records, active means well fitted curve in the direction sought with a large enough effect; inconclusive means small, poorly fitted or top-dose-only effect, or another doubt; inactive means no such curve, though single readings can be large; an effect the other way counts as inactive or inconclusive. Unless noted, on the % scale 0 is the no-effect control and ±100 the full control effect; potency means the concentration at half of the fitted maximal effect.

SMILES	ALDH1A1 block	PLK1 PBD inh	Gal4-VP16 FLuc	Sfp inh	RORgamma inh
CCNCc1ccccc1OCc1ccccc1	3%	?	-3%	22%	-13%
O=C(COC(=O)c1cc(Cl)nc(Cl)c1)NCc1ccc2c(c1)OCO2	nt	-11%	nt	nt	nt
O=C(N/N=C/c1ccc([N+](=O)[O-])s1)c1ccccc1	-5%	-9%	1.3µM*	?	0.79µM*
c1ccc(CN(CCN(Cc2ccccn2)Cc2ccccn2)Cc2ccccn2)nc1	-14%	nt	nt	25%	nt
CCOc1cc(C(=S)N2CCCC2)ccc1OC	nt	2%	14%	9%	24%
CC(C)OC(=O)c1cccc(C(=O)O)n1	5%	2%	-5%	50µM*	21%
O=C(Nc1nnc(C2=COCCO2)o1)c1ccc(Br)cc1	nt	nt	0.5µM*	18%	0.79µM*
CC(C)Oc1ccc(CN2CCC2(C)C(=O)Nc2cccc3cccnc23)cc1 (stereo unspecified)	nt	-1%	nt	nt	nt
BrC(/C=N/Nc1nc(N2CCOCC2)nc(N2CCOCC2)n1)=C/c1ccccc1	?	-5%	?	79µM*	?
Cc1nnc2sc(SCc3ccc(Br)cc3)nn2c1=O	1%	-6%	-5%	13%	-6%
Nc1cc(S(=O)(=O)N2CCCCC2)ccc1N1CCCCC1	nt	-1%	nt	nt	nt
COC(=O)[C@@]1(Sc2ccc(C)cc2)CC(=O)N(C(=O)c2ccccc2)[C@@H]1c1ccccc1	nt	-2%	nt	nt	nt
Cc1cc(Cl)ccc1NC(=O)/N=C1/NC(=O)CS1	nt	-13%	nt	nt	nt
COc1ccc(CNC(=O)C[C@@H]2C=C[C@@H](NS(=O)(=O)c3cccc(OC)c3)[C@@H](CO)O2)cc1	nt	1%	nt	nt	nt
CCOC(=O)c1sc(N)c(C(=O)OCC)c1C	nt	-15%	-6%	1%	?
CC1=C(C(=O)N2CCCCCC2)CC(CC(=O)NC2CCCC2)C(=O)N1Cc1ccc(C(C)(C)C)cc1 (stereo unspecified)	nt	-6%	nt	nt	nt
O=C1CCCN1c1ccc(S(=O)(=O)NCCOc2ccccc2)cc1	-5%	-12%	?	5%	?
O=C(O)c1cc(C(=O)O)nc(C(=O)O)c1	-4%[13.5 µM]	nt	nt	nt	nt
Cc1ccccc1-c1ccc2ncnc(-n3ccnc3)c2c1	?	nt	13µM*	11%	11µM*
Cc1occc1C(=O)/C(C#N)=C/c1ccc(O)c(Br)c1	nt	26%	-2%	8%	-2%
Cc1ccc(NC(=S)NNC(=O)c2cn(C)nc2C)cc1	?	-27%	-2%	0%	11µM*
CCc1ccc(C(=O)/C=C/Nc2ccc(S(=O)(=O)Nc3onc(C)c3C)cc2)cc1	?	?	16µM*	?	?
Cc1c(Cl)cccc1N1CC(C)(C)C1=O	5%	27µM*	-22%	15%	29%
c1ccc(-c2nc3nonc3nc2-c2ccccc2)cc1	-10%	-1%	?	-7%	11µM*
CCOC(=O)C1(CCOc2ccccc2)CCN(Cc2ccc(C)o2)CC1	18µM*	-4%	1%	19%	46%
SMILES	ALDH1A1 block	PLK1 PBD inh	Gal4-VP16 FLuc	Sfp inh	RORgamma inh
COc1cc(C=O)ccc1OCCOCCOc1ccc(Cl)cc1Cl	nt	-2%	nt	nt	nt
COC(=O)C1=C[C@@H](C(=O)OC)C2C3=C(C(=O)[C@]2(CC(C)C)NC(=O)c2ccccc2)[C@H](C)n2c(=O)n(-c4ccccc4)c(=O)n2[C@@H]3C1 (stereo partly specified)	nt	nt	5%	3%	-6%
CC1(C)CC(=O)C(C=NCCN2CCN(C3CC(=O)N(c4ccc(Cl)c(Cl)c4)C3=O)CC2)=C(O)C1 (stereo unspecified)	22µM*	-14%	-3%	7%	23%
COc1ccc(-n2c(=S)[nH]c3sc(-c4ccccc4)cc3c2=O)c(OC)c1	nt	-29%	7.1µM*	12%	3.5µM*
COC(=O)C1(C(=O)OC)C/C=C\Cc2ccccc2[C@@H]1C[N+](=O)[O-]	-4%	nt	-6%	-16%	-28%
O=C(NC1CCSc2ccccc21)c1cc(S(=O)(=O)N2CCOCC2)ccc1F (stereo unspecified)	nt	5%	16%	21%	11%
CCCCN(C)c1c(C)nc2ccc(C(=O)Nc3cc(-c4ccccc4)ccc3OC)cn12	nt	-7%	nt	nt	nt
CCOC(=O)N1CCN(CCC(=O)Nc2ccc(OC)cc2)CC1	-8%	-1%	1%	1%	9%
CCCC(=O)Nc1nc2c(OC)ccc(OC)c2s1	16µM*	-8%	11%	10%	16%
Nn1c(-c2ccccc2)nc2ccccc2c1=O	13%	8%	2%	13%	-11%
CC1=NN(c2ccc(C(=O)O)cc2)C(=O)/C1=C\c1ccc(OC(=O)c2cccs2)cc1	2.2µM*	0.75µM*	-1%	?	11µM*
C[C@]12c3[nH]c4cc(-c5ccco5)ccc4c3CCN1C(=O)[C@@H](CC(=O)NCCC1=CCCCC1)C[C@@H]2C(=O)N1CCCCC1	nt	21µM*	nt	nt	nt
OCCC1CN(Cc2ccc3nonc3c2)CCN1Cc1ccsc1 (stereo unspecified)	19µM*	4%	0%	9%	-15%
CC(=O)Oc1cccc(N2C(=O)c3cccc4c([N+](=O)[O-])ccc(c34)C2=O)c1	nt	?	5.6µM*	0%	8.9µM*
CN(C)c1ccc(C(C[N+](=O)[O-])c2c(N)n(C)c(=O)n(C)c2=O)c(F)c1C#N (stereo unspecified)	nt	-25%	11µM*	7%	6.3µM*
COc1ccc(C2C(C#N)=C(N)Oc3cc(C)n(Cc4ccco4)c(=O)c32)cc1 (stereo unspecified)	?	-28%	2%	32µM*	-13%
O=C(c1ccc2ncsc2c1)N1CCN(c2ccccc2Cl)CC1	-3%	?	-13%	15%	32%
O=[N+]([O-])c1ccc(Sc2n[nH]c(-c3ccc(Cl)cc3Cl)n2)nc1	-15%	-8%	7.1µM*	17%	0.89µM*
COc1ccc(CC(=O)Nc2cccc(S(=O)(=O)N3CCCCCC3)c2)cc1OC	-2%	-3%	11µM*	-2%	-25%
CCc1nnc(NS(=O)(=O)c2ccc(NC(=S)NC(=O)/C=C/c3ccccc3)cc2)s1	?	?	-5%	-8%	18%
COc1cccc2c1NC(C(=O)O)C1CC=CC21 (stereo unspecified)	8.9µM*	27µM*	?	7.9µM*	0%
COc1cccc(NS(=O)(=O)c2cc(C)ccc2OC)c1	?	8.4µM*	-30%	6%	30%
O=C(Nc1cccc2oc(=O)ccc12)c1ccc([N+](=O)[O-])cc1[N+](=O)[O-]	7.9µM*	-11%	9%	4%	13%
COc1ccc(/C=N/Nc2nccnc2Cl)c(OC)c1	-2%	-18%	?	?	?
